Compounds with a hit are over-represented: about 7% of the library has one in this group of screens.
PLK1 PBD block: qHTS for Inhibitors of PLK1-PDB (polo-like kinase 1 - polo-box domain): Primary Screen; Serine/threonine-protein kinase PLK1 (Homo sapiens), P53350; Plk1 PBD binding of FITC phosphopeptide, fluorescence polarization; Potency, µM, for the others: max response, negative = inhibition, hits mostly inhibitors; actives 2.8% (n = 360,000); AID 720504, 2013; also: potency is read from the fitted curve at half-maximal effect; series mostly up to about 57 µM; % is scaled to controls: 0 for no effect and ±100 for the full control effect; nearly all actives have a fitted effect of over 65% in size
Target sequence (P53350 whole entry, looked up, the tested form may be a part): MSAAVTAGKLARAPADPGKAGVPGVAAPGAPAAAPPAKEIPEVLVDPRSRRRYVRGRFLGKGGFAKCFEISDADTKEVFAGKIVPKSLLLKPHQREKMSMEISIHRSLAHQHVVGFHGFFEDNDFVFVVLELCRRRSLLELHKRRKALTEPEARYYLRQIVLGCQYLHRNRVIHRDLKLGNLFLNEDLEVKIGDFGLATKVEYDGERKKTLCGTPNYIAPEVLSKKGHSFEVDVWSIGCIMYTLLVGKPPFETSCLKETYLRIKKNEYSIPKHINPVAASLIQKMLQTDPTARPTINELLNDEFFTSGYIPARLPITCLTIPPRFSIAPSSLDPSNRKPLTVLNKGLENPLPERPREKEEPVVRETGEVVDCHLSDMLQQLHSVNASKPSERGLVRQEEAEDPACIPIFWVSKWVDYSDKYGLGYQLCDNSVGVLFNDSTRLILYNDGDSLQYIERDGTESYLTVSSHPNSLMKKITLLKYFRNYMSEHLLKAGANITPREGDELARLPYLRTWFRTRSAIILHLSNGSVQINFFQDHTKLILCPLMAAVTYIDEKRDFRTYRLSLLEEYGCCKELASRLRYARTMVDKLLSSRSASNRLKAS
JMJD2A Tudor: qHTS Assay for Inhibitors of JMJD2A-Tudor Domain | actives 4.4% (n = 390,000) | AID 504339, 2011 | Potency, µM (series often up to 114 µM), inactives show top-dose activity change, negative = inhibition, actives largely listed as inhibitors | Lysine-specific demethylase 4A (Homo sapiens), O75164 | AlphaScreen JMJD2A-Tudor / H3K4me3 peptide binding; also: potency is read from the fitted curve at half-maximal effect; % is scaled to controls: 0 for no effect and ±100 for the full control effect; nearly all actives have a fitted effect of over 50% in size
BAZ2B block: qHTS Assay for Inhibitors of BAZ2B; Bromodomain adjacent to zinc finger domain protein 2B (Homo sapiens), Q9UIF8; AlphaScreen BAZ2B-H3K14Ac peptide displacement; Potency, µM (doses to about 114 µM), inactives show at the highest dose activity change, negative = inhibition, most hits filed as inhibitors; actives 4.4% (n = 360,000); AID 504333, 2011; also: potency is read from the fitted curve at half-maximal effect; % is scaled to controls: 0 for no effect and ±100 for the full control effect; nearly all actives have a fitted effect of over 60% in size
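AlphaScreen displacement: compounds (up to 110uM) incubated 30 min at room temperature with a preformed 50 nM BAZ2B/50 nM biotinylated H3K14Ac peptide complex in PBS pH 7.4 with Tween-20. Donor and acceptor beads at 10 ug/mL final added, 20 min light-protected before reading.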
KAT2A inh: qHTS Assay for Inhibitors of GCN5L2. Potency, µM (titrated, usually from 58.9 µM), for the others: at the top dose activity change, negative = inhibition, most hits filed as inhibitors. Histone acetyltransferase KAT2A (Homo sapiens), Q92830. GCN5L2 HAT assay, ThioGlo1 CoA-SH fluorescence. AID 504327, 2011. actives 0.21% (n = 390,000); also: potency is read from the fitted curve at half-maximal effect; % is scaled to controls: 0 for no effect and ±100 for the full control effect
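qHTS, 1536-well. 20nM enzyme, pH 7.5 HEPES/EDTA/Tween-20 buffer; 15 min compound preinc., RT. Start: 75uM H3(1-25), 70uM AcCoA, 50uM ThioGlo1. Read Ex340/Em540 at t=0 (autofluorescence flag) and t=20 min.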
HP1b chromo inh: HTS for Inhibitors of HP1-beta Chromodomain Interactions with Methylated Histone Tails; Potency, µM (top dose mostly 114 µM), for the others: at the highest dose activity change, negative = inhibition, usual class: inhibitors; AlphaScreen HP1-beta / biotin-H3K9me3 peptide binding; actives 0.56% (n = 390,000); also: potency is read from the fitted curve at half-maximal effect; nearly all actives have a fitted effect of over 70% in size
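Compound inhibition of the preformed complex between 50 nM HP1-beta and 50 nM biotinylated H3K9me3 peptide was read by AlphaScreen. Buffer was PBS pH 7.4 with 0.01% Tween-20. Incubations ran 30 min at room temperature, with 10 ug/mL donor/acceptor beads.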
PI5P4Ka inh: qHTS for Inhibitors of phosphatidylinositol 5-phosphate 4-kinase (PI5P4K); PI5P4Kalpha enzyme, ADP-Glo luminescence, 60 min; hits give low values; AID 652105, 2013; max response, %; actives 1.2% (n = 330,000); active = max response of -50% or lower; inconclusive = between -30% and -50%; inactive = -30% or higher; also: value at the top dose of about 77 µM; % is scaled to controls: 0 for no effect and ±100 for the full control effect
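qHTS, 1536-well: enzyme/substrate mix, compound by pin tool, 5 microM ATP final; RT 60 min; ADP-Glo reagents 1 (45 min) then 2 (30 min); luminescence.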
Numbers without * were called inactive; ? = inconclusive; / = not tested or not shown; [ ] = remark or other dose. Unless noted, calls follow the shape of the dose curve; as a rule, active = well fitted curve in the direction sought with a large enough effect; inconclusive = small, poorly fitted or top-dose-only effect, or another doubt; inactive = no such curve, though single readings can be large; an effect the other way counts as inactive or inconclusive.

SMILES	PLK1 PBD block	JMJD2A Tudor	BAZ2B block	KAT2A inh	HP1b chromo inh	PI5P4Ka inh
Cc1nc2sc(C(c3ccco3)N3CCc4ccccc4C3)c(O)n2n1 (configuration not stated)	?	56µM*	/	/	-6%	/
Nc1nc2cc(S(=O)(=O)N3CCOCC3)ccc2o1	5.3µM*	?	/	-25%	?	-29
Cc1oc(-c2cccc(Cl)c2)nc1CN1CCCC(C(=O)N2CCN(c3ccc(F)cc3)CC2)C1 (configuration not stated)	/	40µM*	10µM*	-1%	?	/
C#CCOCCOCCOCCNc1nc(N2CCN(C(=O)[C@H](CCCCN)n3cc([C@@H](N)C(C)CC)nn3)CC2)nc(N2CCN(C(=O)[C@H](Cc3cc4ccccc4[nH]3)n3cc([C@@H](N)C(C)CC)nn3)CC2)n1 (some centres not stated)	-2%	50µM*	/	0%	-19%	-57*
Cc1ccc(CN2C(=O)C(=O)c3cc(Br)cc(C)c32)cc1	/	25µM*	13µM*	-18%	13µM*	/
COc1ccccc1C=C1CCc2ccccc2C1=O	0%	/	/	/	/	-11
CCCN1CCC(N(CCc2ccccc2)Cc2ccccc2)CC1	-2%	-16%	-2%	-3%	21%	23
COCCCNC1=C(C#N)C(=O)NC(c2cccc([N+](=O)[O-])c2)S1 (configuration not stated)	19µM*	/	/	/	/	4
CCCOc1ccc(C(=O)NNC(=S)NC(=O)c2cccs2)cc1	30µM*	?	-26%	-9%	-12%[57 µM]	-11
O=C(Nc1ccc(C(=O)N2CCOCC2)cc1)C1CCC1	-1%	-1%	/	/	38%	-2
CC1=C(C(=O)Nc2cccnc2)C(c2ccc(F)cc2)n2nc(SCc3ccccc3)nc2N1 (configuration not stated)	/	0%	-34%	2%	21%	/
C=CCn1nc([N+](=O)[O-])nc1Sc1cccc2cccnc12	7.5µM*	-11%	-10%	2%	19%	-3
COc1ccc2c(c1)c(/C=N/Nc1nc3ccccc3[nH]1)c(C)n2C	4%	?	28µM*	-1%	-11%	-29
CC(C)Sc1nc2c(c(=O)[nH]c(=O)n2C)n1CC(O)COc1ccccc1 (configuration not stated)	24µM*	-2%	3%	-9%	-12%	-13
COC(=O)[C@@]12C[C@@H](CC(=O)NCCCCc3ccccc3)C(=O)N(Cc3ccc4c(c3)OCO4)C1=CCC(C)(C)C2	-4%	/	/	/	/	-4
Cc1c(C(=O)N(Cc2ccc(N(C)C)cc2)Cc2ccco2)oc2cc(Br)ccc12	/	18µM*	?	5%	?	/
CCCc1cc(C(N)=O)c(NC(=O)c2ccoc2C)s1	30µM*	?	-36%	-11%	?	/
Cc1ccc(-c2nnn3c2nc(NCCc2ccccc2)c2ccccc23)cc1	/	-3%	-13%	-1%	48%	/
O=[N+]([O-])c1cc(S(=O)(=O)NC2=NCCCCC2)ccc1NCC1CCCCC1	8%	45µM*	/	-8%	-14%	5
C/C(CCc1ccccc1)=N\NC(=S)NCCc1ccccc1	-8%	?	40µM*	-20%	-22%	4
CCOc1cc(/C=C2/NC(=O)N(CC(=O)Nc3cccc(C)c3)C2=O)ccc1OCC(N)=O	?	56µM*	-17%	-10%	-26%	?
Cc1ccc(Cl)cc1Nc1nc(-c2sc(NC(=O)c3cccc(Cl)c3)nc2C)cs1	/	/	?	2%	/	/
Nc1ccc2c(c1)Cc1cc(N)c(Br)cc1-2	-3%	50µM*	/	/	?	9
O=C(CCC1CCCN(C(=O)CCC(F)(F)F)C1)NCc1ccc(F)c(F)c1 (configuration not stated)	-4%	-5%[57.1 µM]	-24%	-13%	45%	1
COc1ccc(S(=O)(=O)N2CCOCC2)cc1NC(=O)COC(=O)CCS(=O)(=O)c1ccc(C)cc1	1%	-2%	/	/	28%	-4
SMILES	PLK1 PBD block	JMJD2A Tudor	BAZ2B block	KAT2A inh	HP1b chromo inh	PI5P4Ka inh
CC1(C)Oc2ccc3ccc(=O)oc3c2CC1O (configuration not stated)	6%	7%	5%	-5%	43%	-1
O=C(c1ccccc1)N1CCCCC1	1%	-7%	/	/	35%	-6
CCOc1ccc(S(=O)(=O)Nc2cccc(C(=O)NCC(C)(C)N3CCOCC3)c2)cc1	-12%	-13%	10%	3%	-3%	-2
CN(C)CC(=O)N1CCc2ccccc2C1	8%	11µM*	50µM*	-3%	-33%	-5
CCCCCCCCC1=NCCc2c1[nH]c1ccccc21	24µM*	22µM*	?	6%	22%	?
Nc1ccc(-c2nc3ccccc3o2)cc1	7%	40µM*	1%	2%	19%	-2
CC(C)COc1ccc(C(=O)Nc2ccc(S(=O)(=O)Nc3ncccn3)cc2)cc1	/	-15%	0%	-1%	25%	/
COc1ccc(CCNC(=O)c2cccc(NS(=O)(=O)c3ccccc3F)c2)cc1OC	3%	-13%	-6%	-8%	13%	0
O=c1cc2oc3cc(O)c(O)cc3c(-c3ccccc3O)c-2cc1O	24µM*	4µM*	7.9µM*	?	14µM*	-88*
COC(=O)CSC1=C(C#N)C(c2ccc(C(C)C)cc2)CC(=O)N1 (configuration not stated)	-17%	-32%	8%	-1%	16%	1
Cc1nn(Cc2ccccc2Cl)c(C)c1C(=O)N(C)CC(=O)Nc1cccc(F)c1	-8%	-9%	0%	2%	44%	4
CCC1C/C(=C\c2cc(OC)c(OC)cc2OC)C(=O)/C(=C/c2cc(OC)c(OC)cc2OC)C1 (configuration not stated)	23%	18µM*	10µM*	-26%	?	12
COc1ccc(Cc2nc3ccccc3n2CC(=O)N/N=C/c2ccc(C)cc2O)cc1OC	-11%	?	56µM*	-23%	19%	-11
COc1ccc(-c2csc(NC(=O)c3cc(C)oc3C)n2)cc1OC	-13%	?	35µM*	-10%	-21%	3

Screens deposited in PubChem by National Center for Advancing Translational Sciences (NCATS).
